Source: PubChem
Most compounds without a hit are left out; they make up all but 5% or so of the library.
EBI2 antag: antagonists of human EBI2 receptor; inhibition, % at 5 µM; EBI2 beta-arrestin recruitment, luminescence, 7a,25-OHC stimulated; P32249; AID 651636; 0.81% of 360,000 active; in the data active = inhibition above about 38%;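 note: enzyme fragment complementation signal reports receptor beta-arrestin coupling in cells; 0% = agonist plus DMSO wells and 100% = wells without agonist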
SENP8 block-1: SENP8 (human) protease inhibition; recombinant SENP8, Nedd8 substrate fluorescence; inhibition, % at 20 µM; AID 602440; 0.64% of 360,000 active; Q96LD8; in the data active = inhibition mostly above about 40%, no sharp cut-off; inactive = mostly below about 27%
Target sequence (Q96LD8 whole entry, looked up): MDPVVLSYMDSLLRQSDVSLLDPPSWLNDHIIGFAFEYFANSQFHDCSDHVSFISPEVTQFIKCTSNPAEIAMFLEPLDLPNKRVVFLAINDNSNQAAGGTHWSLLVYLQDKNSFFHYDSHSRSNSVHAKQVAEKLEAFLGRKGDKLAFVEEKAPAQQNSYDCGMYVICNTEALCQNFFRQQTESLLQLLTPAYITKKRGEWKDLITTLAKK
AHR activator: activators of human aryl hydrocarbon receptor | P35869 | AHR-responsive luciferase reporter cells, luminescence | activation, % at 5 µM | 2.5% of 320,000 active; in the data active = activation above about 47%;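 note: 0% = vehicle wells and 100% = reference agonist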
SENP8 block-2: inhibitors of human SENP8 protease. purified SENP8, Z-RLRGG-aminoluciferin cleavage, luminescence. AID 2540. 1.2% of 330,000 active. Q96LD8. inhibition, % at 10 µM; in the data active = inhibition above about 50%
SENP7 block: blocks the human protease SENP7. Q9BQF6. recombinant SENP7, Z-RLRGG-aminoluciferin luminescence, 40 min. inhibition, % at 5 µM. 1.5% of 330,000 active;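 active = inhibition above about 50% at the single test dose, limit read from the data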;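 note: plate controls were DMSO with enzyme for no effect and no enzyme buffer wells for full effect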
Target sequence (Q9BQF6 706-1050 limits assumed): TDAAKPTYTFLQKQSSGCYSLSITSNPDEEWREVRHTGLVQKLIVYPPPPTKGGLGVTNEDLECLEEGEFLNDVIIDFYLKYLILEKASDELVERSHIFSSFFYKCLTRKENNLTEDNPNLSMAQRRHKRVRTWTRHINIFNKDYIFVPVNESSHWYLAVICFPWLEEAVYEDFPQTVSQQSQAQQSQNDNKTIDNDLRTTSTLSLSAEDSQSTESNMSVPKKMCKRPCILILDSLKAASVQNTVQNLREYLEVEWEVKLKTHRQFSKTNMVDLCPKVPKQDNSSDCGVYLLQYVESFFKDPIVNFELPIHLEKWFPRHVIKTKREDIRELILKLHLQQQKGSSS
SENP6 inh: inhibitors of human SENP6 protease | inhibition, % at 10 µM | 1.8% of 330,000 active | Recombinant SENP6 catalytic domain, aminoluciferin luminescence | Q9GZR1;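 active = inhibition above about 50% at the single tested dose, limit read from the data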;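 note: plate controls were DMSO wells with enzyme for no effect and DMSO wells lacking enzyme for full effect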
An asterisk follows results filed as active; x = not tested or not shown.

SMILES	EBI2 antag	SENP8 block-1	AHR activator	SENP8 block-2	SENP7 block	SENP6 inh
NS(=O)(=O)c1cccc(NC(=O)c2cccc(Oc3ccccc3)c2)c1	-2.2	5.6	4.3	-9.6	-4.7	-25.4
Cc1ccc(OCC(=O)N2CCN(c3ccc([N+](=O)[O-])c(N4CCOCC4)c3)CC2)cc1	56.3*	15.1	3.7	-14.6	-0.8	-9.4
Cc1c(N=Nc2c(-c3ccc([N+](=O)[O-])cc3)[nH]n(C(N)=S)c2=O)cccc1[N+](=O)[O-]	2.0	28.7	x	x	x	x
CCOc1cccc2sc(NC(=O)CCS(=O)(=O)c3ccccc3)nc12	0.3	-5.7	57.1*	3.3	2.2	-0.5
Clc1ccc(/C=N/Nc2nc(Cl)nc3ccccc23)cc1	-13.3	-130.4	65.3*	0.0	0.8	-5.3
CCn1c2ccccc2c2cc(NC(=O)c3coc(=O)c(Br)c3)ccc21	2.7	-432.6	41.0	4.7	0.1	18.3
O=C(Nc1ccc(Br)cc1)c1csc(-c2ccncc2)n1	10.1	8.2	52.7*	1.1	0.5	-2.1
CCOc1ccccc1NC(C)C(=O)NC(=O)NC1CCCCC1 (stereo unspecified)	1.1	15.8	1.1	-0.2	8.3	-3.2
CCCc1ccc2oc(C(=O)NCCc3cnn(C)c3)c(C)c2c1	3.1	8.1	48.8*	-2.6	17.6	22.0
CCn1c2ccccc2c2nc3ccccc3nc21	18.7	-241.2	89.6*	0.8	-6.5	14.5
COc1ccc(NC(=O)CSC2=NCCN2)cc1	-1.5	14.3	0.2	4.9	2.7	-2.9
C=C1C(=O)c2sccc2C(c2ccc(OC)c(OC)c2)C1COC(C)=O (stereo unspecified)	60.5*	13.2	x	x	x	x
COc1ccc(Br)cc1C(=O)Nc1cccc2ncccc12	9.6	-22.2	27.1	4.7	1.2	-8.8
CCN(CC)C(=O)c1[nH]cnc1C(=O)Nc1cccc(Cl)c1	-4.9	13.5	67.2*	10.6	-12.4	-1.9
CCCOc1ccc(CSCCNC(=S)Nc2ccccc2)cc1	21.7	13.7	90.1*	-0.8	-7.2	-1.7
COc1ccc(-c2nc3ccccn3c2C=O)cc1	-12.3	-8.1	54.9*	47.5	55.4*	62.2*
CC(=O)c1cccc(NC(=O)N(c2ccccc2)c2ccccc2)c1	11.0	9.8	1.2	-1.6	-4.5	11.5
COc1cc(Cl)ccc1NC(=O)COc1ccccc1C(=O)NN	7.4	6.3	76.5*	-13.2	-4.1	-22.8
Cc1ccc(-n2cc(-c3ccc([N+](=O)[O-])cc3)[nH]c2=S)c(C)c1	0.1	25.9	1.6	-21.3	-0.2	1.7
Cc1ccccc1/C=N/NC(=O)c1sccc1C	4.8	3.0	28.4	95.2*	99.1*	96.1*
O=C(Nc1cccnc1)c1ccccc1O	-2.6	-42.6	54.4*	-8.1	6.4	2.6
COc1ccc(NC(=O)C2Cc3c(-c4ccc(NC(C)=O)cc4)ccnc3O2)cn1 (stereo unspecified)	-11.4	-7.0	x	x	x	x
COc1ccccc1CNC(=O)C(=O)NCC1CCCN1S(=O)(=O)c1cc(C)ccc1C (stereo unspecified)	4.5	12.3	x	x	x	x
CN(C)/C=C1/C(=O)N(c2ccc([N+](=O)[O-])cc2)N=C1c1ccccc1	x	x	11.7	96.1*	97.2*	101.5*
CCOc1ccc(CSCCNC(=S)Nc2ccc(OC)cc2)cc1	16.3	2.8	3.2	-6.4	0.3	-4.3
SMILES	EBI2 antag	SENP8 block-1	AHR activator	SENP8 block-2	SENP7 block	SENP6 inh
Cn1c(CNc2ccc(Cl)cc2)nnc1SCC#N	-7.3	16.3	59.0*	3.6	-4.1	-9.0
COc1ccc(-c2cc(-c3ccccc3)nc(NN)n2)cc1OC	13.2	-489.9	65.4*	-12.7	17.3	12.4
Oc1ccc(Nc2nc(-c3cccnc3)cs2)cc1	-3.2	-0.2	73.7*	6.7	38.0	41.1
COc1ccc(NC(=O)COc2cccc3c2CCN(C)C3=O)c(OC)c1	14.9	2.2	77.4*	-3.1	-9.3	-16.5
COCCCNc1nc2c(c(=O)[nH]c(=O)n2C)n1CCCc1ccccc1	-10.6	14.0	-0.5	-2.0	-8.8	-15.7
O=C(Nc1ccc2cn[nH]c2c1)c1c(Cl)cccc1Cl	2.0	18.2	20.9	-3.6	0.4	10.6
CC(=O)NC(CC(=O)OCC(=O)c1ccc(NC(=O)CC(C)C)cc1)c1ccccc1 (stereo unspecified)	-8.1	-3.3	4.0	3.4	4.8	0.2
COc1ccc(-c2nc3cnccn3c2Nc2ccc(C)cc2)cc1	20.1	-462.6	65.3*	-9.9	11.4	-10.0
COc1cc(NCCCCC(C)N)c2nccc(C)c2c1 (stereo unspecified)	-25.7	24.2	x	x	x	x
Oc1ccc2ccccc2c1/C=N/Nc1nnc(-c2ncc[nH]2)c2ccccc12	17.2	15.7	24.5	-12.1	-8.7	-13.1
COC(=O)[C@@]1(Cc2ccc(OC)cc2)[C@H]2c3cc(C(=O)N(C)C)n(CCc4ccc(OC)c(Br)c4)c3C[C@H]2CN1C(=O)c1ccccc1	x	x	-4.2	-7.1	12.4	-3.7
Fc1ccc(-[n+]2nc(Nc3ccccc3)sc2-c2c3ccccc3cc3ccccc23)cc1	-52.0	-66.2	20.3	-34.0	-5.5	-29.9
Cc1cccn2c(=O)c3cc(C(=O)NC4CCCC4)c(=N)n(CC4CCCO4)c3nc12 (stereo unspecified)	9.6	-302.7	55.0*	7.3	-0.1	7.7
O=C(Cn1cnc2scc(-c3cccc([N+](=O)[O-])c3)c2c1=O)NCc1ccco1	-4.9	5.3	21.9	5.8	0.4	-4.8
CNC(=O)NC(=O)COC(=O)/C=C/c1cccc(Br)c1	3.0	15.8	1.8	2.9	-0.1	-24.4
Cc1cccc(Cl)c1OCCCCn1ccnc1	4.2	6.0	57.1*	-1.6	-11.4	-0.3
CCOC(=O)c1c(C)[nH]c2cc(Br)c(OC)cc12	7.3	15.9	51.2*	-1.9	-13.4	-18.6
O=C(O)c1cccc(COc2ccccc2Cl)c1	-6.3	4.7	-13.2	98.0*	4.5	98.8*
O=C(Cn1ncc(Cl)c(Cl)c1=O)N1CCc2ccccc21	43.2*	16.0	x	x	x	x
CC[C@H](C)/C=C/C1=CC2=C(Cl)C(=O)[C@@]3(C)OC(=O)C(C(=O)[C@H](C)[C@@H](C)O)=C3C2=CO1	5.0	16.3	15.0	-6.4	-5.8	-4.0
Cc1cc2nc(C(C)(C)C)c(CC3CCCCC3)n2c(C)c1Br	-0.4	1.3	x	x	x	x
CN(C)S(=O)(=O)c1cccc(NC(=O)c2ccccc2SCC(=O)N2CCCC2)c1	-3.6	18.8	x	x	x	x
COc1ccc(Cl)cc1C(=O)Nc1cccc2ncccc12	12.8	-31.9	66.3*	-3.7	-8.4	13.2
CCCCCCCn1c(C)nnc1-c1cnn(C)c1N	-6.0	25.3	69.8*	6.6	5.5	-4.4
CCC1CCCCN1C(=O)c1sc2ncnc(N(CC)CC)c2c1C (stereo unspecified)	-4.8	35.4	58.5*	-0.2	5.8	-4.5
Brc1ccc(N=Cc2ccccn2)cc1	3.6	2.5	55.4*	-4.7	-9.3	1.5
CC(C)(C)NC(=O)CSc1nc2cccnc2n1C1CCCCC1	-1.9	11.1	6.5	-0.2	-9.6	0.1
Brc1ccc2c(c1)C(c1cccs1)=NNC(c1cccnc1)=N2	-4.3	1.8	91.8*	4.4	5.9	1.7
COc1cccc(-c2cccc(-c3nc(C(=O)NCc4ccc5c(c4)OCO5)cc4c3[C@H](CCO)N(S(=O)C(C)(C)C)C4)c2)c1 (stereo partly specified)	-1.9	7.4	x	x	x	x
